Out of some 2,100 compounds screened, about 320 (15%) were called active. Roughly 52% stayed inconclusive and do not appear here. The call rests on the fitted dose curve; in most records, active means well fitted cell-killing curve with a large enough effect; inconclusive means small, poorly fitted or top-dose-only effect, or effect the other way; inactive means flat fitted curve, though single readings scatter. This is one part of the list. Where a call stands in place of a potency, no number is given.
Potency means the concentration at half of the fitted maximal effect.

The test is described as follows: Viability Counterscreen for CMV-Luciferase Assay of Inhibitors of ATXN expression. Further: nearly all actives have a fitted effect of over 55% in size. Particulars: HEK-293 CMV-luciferase cells viability, protease fluorescence, 24 h. In outline: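 Cells: HEK-293/CMV-luc in phenol-red-free DMEM, 2 hr settle. Cpd dose, 24 hr, 37 °C, 5% CO2. Viability: Gly-Phe-AFC 25 uM final, 30 min, fluor. Then SteadyGlo, 5 min RT, lumin.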
Background: The purpose of a counterscreen is to sort out artefacts and off-target activity.
As to `Cn1c(N)c(C(=O)Nc2ccc(-c3ccccc3)cc2)sc1=S`, the Potency entry is “inactive”.

As for `COc1ccccc1NS(=O)(=O)c1cccc(C(=O)N/N=C/c2ccc([N+](=O)[O-])o2)c1`, the Potency is 10 µM (active).

As to `CCN(CC)c1ccc(C(=O)N/N=C/c2ccccc2OC(F)F)cc1`, the Potency result is “inactive”.

For `Cc1cccc(OCCCC(=O)Nc2nccs2)c1`, the Potency result was “inactive”.

As for `CC(=O)Nc1cccc(-c2ccnc3c2CC(C)(C(=O)Nc2ccc(Cl)c(C(F)(F)F)c2)O3)c1` (centres undefined), the Potency was 28.2 µM (active).

For the molecule `CNc1ccc(Br)cc(C(=O)/C=C/c2ccc3c(c2)OCO3)c1=O`, the Potency entry is “inactive”.

For the molecule `COc1ccc(C(=O)c2c(C)c3ccccc3n2CC(O)CNC(C)C)cc1` (centres undefined), the Potency is 17.8 µM (active).

As to `O=C(CCc1ccccc1)NNC(=O)c1cc(Cl)ccc1O`, the Potency result was “inactive”.

As for `Cc1cc(C)c(C(=O)N2CCCC(N3CCN(c4cccc(C(F)(F)F)c4)CC3)C2)o1` (centres undefined), the Potency entry is “inactive”.

As for `COc1ccc(Cl)cc1C(=O)Nc1ccccc1N1CCN(C(=O)C(C)C)CC1`, the Potency result is “inactive”.

As to `Cc1c(C(=O)NCc2ccc(Cl)c(Cl)c2)sc(=O)n1Cc1ccc(S(C)(=O)=O)cc1`, the Potency entry was “inactive”.

In the case of `Cc1ccc(NC(=O)/C=C/c2ccc([N+](=O)[O-])s2)c(C)c1`, the Potency result was “inactive”.

In the case of `COC(=O)c1c(NC(=O)c2ccc([N+](=O)[O-])o2)sc2c1CCN(C(C)C)C2`, the Potency was 15.8 µM (active).

As for `O=C(NNc1nc2ccc(Cl)cc2s1)c1cc(-c2cccs2)nc2ccccc12`, the Potency result was “inactive”.

Turning to `O=C(Nc1nc(-c2ccccn2)cs1)c1cc(Cl)ccc1[N+](=O)[O-]`, the Potency is 3.16 µM (active).

As for `CC(C)N(C(=O)COC(=O)c1ccccc1C(=O)c1ccc(Cl)c([N+](=O)[O-])c1)C(C)C`, the Potency entry is “inactive”.

With `CCC(C)n1cnc2c(c1=O)c1nc3ccccc3nc1n2-c1ccc2c(c1)OCCO2` (centres undefined), the Potency entry is “inactive”.

Consider `Cc1c(CC(=O)NCCCC(=O)O)c(=O)oc2cc3c(cc12)CCC(C)(C)O3`, for which the Potency entry was “inactive”.

As to `COc1cc(NS(=O)(=O)c2ccc(N/C=C(\C#N)c3nc4cc(Cl)ccc4o3)cc2)nc(OC)n1`, the Potency is 14.1 µM (active).

Regarding `CCCc1nc(NC2CCCCC2)c(C#N)c2c1COC(C)(C)C2`, the Potency entry is “inactive”.

With `CC1(C)Cc2c(c(-c3ccco3)nc3sc4c(NCCN5CCOCC5)ncnc4c23)CO1`, the Potency result is “inactive”.

`COc1ccccc1N(C)S(=O)(=O)c1ccc(C(=O)Nc2ccc(N3CCOCC3)cc2)cc1`: the Potency result is “inactive”.

Turning to `COc1cc(/C=C2\COC/C(=C\c3cc(OC)c(OC)c(OC)c3)C2=O)cc(OC)c1OC`, the Potency is 1.58 µM (active).

For the molecule `CCOc1ccc(NCc2cccn2-c2nnc(N3CCC(C(=O)NCCCN4CC(C)CC(C)C4)CC3)s2)cc1` (centres undefined), the Potency entry was “inactive”.

`CCCC(=O)OC/C(O)=C(\C#N)c1nc2ccccc2[nH]1`: the Potency entry was “inactive”.

As for `CCc1sc(C(=O)Nc2nc(-c3ccccn3)cs2)cc1C`, the Potency was 11.2 µM (active).

Regarding `S=C(Nc1ccccc1)Nc1ccc(OCc2ccc(Cl)cc2Cl)cc1`, the Potency result was “inactive”.

Take `O=C(N/N=C\c1ccc([N+](=O)[O-])s1)c1cncc(Br)c1`: the Potency is 10 µM (active).

For `CCCCC(=O)OCC(=O)C1(O)Cc2c(O)c3c(c(O)c2C(OC2CC(NC(=O)C(F)(F)F)C(O)C(C)O2)C1)C(=O)c1c(OC)cccc1C3=O` (centres undefined), the Potency was 8.91 µM (active).

`COc1ccc(NS(=O)(=O)c2ccc(C(=O)Nc3c(C)n(C)n(-c4ccccc4)c3=O)cc2)cc1`: the Potency result is “inactive”.

`CCNc1ccc(Br)cc(C(=O)/C=C/c2ccccc2Cl)c1=O`: the Potency entry was “inactive”.

`CC(C)(C)NCC(=Cc1ccccc1)C(=O)c1ccccc1`: the Potency was 2.24 µM (active).

Consider `COc1ccc(CCn2c(C)cc(C(=O)CSc3nc(N)cc(=O)[nH]3)c2C)cc1`, for which the Potency result was “inactive”.

Regarding `CC(NC(=O)Nc1cccc([N+](=O)[O-])c1)c1ccc2c(c1)OCO2` (centres undefined), the Potency result was “inactive”.

For `Cn1c(=O)c2cc(NC(=O)Nc3cccnc3)ccc2n1Cc1ccc(Cl)cc1`, the Potency result is “inactive”.

Take `S=C(NCc1ccc(Cl)cc1Cl)NC1CCCCC1`: the Potency entry was “inactive”.

As to `CCOCCn1ccc2c(OCC(=O)Nc3ccc(OC)c(OC)c3)cccc2c1=O`, the Potency entry was “inactive”.

On to `FC(F)(F)c1ccc(N2CCN(c3cc(-c4ccccc4)nc4ncnn34)CC2)nc1`, for which the Potency entry was “inactive”.

`Cc1cc(C)c(S(=O)(=O)/N=C2\C=C(Nc3ccc(C(=O)O)cc3)C(=O)c3ccccc32)c(C)c1`: the Potency was 2 µM (active).

For the molecule `CC[C@]12c3[nH]c4ccc(Cl)cc4c3CCN1C(=O)[C@@H](CC(=O)NCC13CC4CC(CC(C4)C1)C3)C[C@@H]2C(=O)N1CCN(C(=O)c2ccco2)CC1`, the Potency is 3.16 µM (active).

`CCCc1nc(C)cc(N2CCN(c3ccccc3)CC2)n1`: the Potency result is “inactive”.

As for `O=c1oc2ccccc2c(O)c1Cc1cc(Cl)c2cccnc2c1O`, the Potency result was “inactive”.

With `COc1ccc2c(c1)C(SCC(=O)NCCc1ccc(Cl)cc1)CC(C)(C)O2` (centres undefined), the Potency result was “inactive”.

In the case of `CC(=O)Nc1ccc(Nc2c3ccccc3nc3ccccc23)cc1`, the Potency is 8.91 µM (active).

Turning to `O=C(CCc1ccccc1)N/N=C/c1cc(Br)ccc1O`, the Potency entry is “inactive”.

With `COc1ccc(CNC(=O)c2ccc(-c3cccnc3)c3ccoc23)cc1OC`, the Potency result is “inactive”.

With `CCC(C)(C)c1ccc(OCCCC[n+]2ccccc2)c(C(C)(C)CC)c1`, the Potency entry was “inactive”.

For the molecule `CCCCCn1c(=N)n(CC(O)COc2ccccc2OC)c2ccccc21` (centres undefined), the Potency is 3.16 µM (active).

With `CCCCNC(=NCc1cccc(C(F)(F)F)c1)Nc1ccccc1`, the Potency result was “inactive”.

For `Cc1sc2cc3c(c(C(=O)c4ccccc4)[n+]2c1C)-c1cccc2cccc-3c12`, the Potency is 10 µM (active).

In the case of `Cc1cccc(N2CCN(S(=O)(=O)c3ccc4c(c3)C(C)(C)C(=O)N4C)CC2)c1C`, the Potency entry is “inactive”.

Take `CCN1CCN(CCNC(=O)c2ccc(/C=C3/Sc4ccccc4N(Cc4cccc(C)c4)C3=O)cc2)CC1`: the Potency entry is “inactive”.

Take `NNc1nc(N)c2c(n1)-c1ccccc1CC21CCCC1`: the Potency result was “inactive”.

As to `COc1ccccc1/C=C1\SC(=S)N(CCC(=O)NC2=NCCS2)C1=O`, the Potency entry was “inactive”.

Turning to `Cc1ccc(CN2CCC(c3nc4ccc(Cl)cc4[nH]3)CC2)cc1`, the Potency entry was “inactive”.

`COCCCNC1=C(Cl)C(=O)c2ccccc2C1=O`: the Potency is 25.1 µM (active).

As for `C/C(=N\NC(=O)c1ccc(CN2CCc3ccccc3C2)cc1)c1ccccc1O`, the Potency entry was “inactive”.

In the case of `O=C(Nc1ccc[n+](CC(=O)c2cccc3ccccc23)c1)c1ccccc1`, the Potency was 3.16 µM (active).

As for `NS(=O)(=O)c1ccc(CCNc2nn3c(-c4cccc(OC(F)(F)F)c4)cnc3s2)cc1`, the Potency result is “inactive”.

On to `O=C(Nc1cccc(Cl)c1)c1ccc2c(c1)SC1=NS(=O)(=O)CCN12`, for which the Potency entry is “inactive”.

With `O=C(c1ccc(Cl)s1)N1CCN(c2nc3ccccc3s2)CC1`, the Potency result was “inactive”.

Consider `COc1ccccc1OCCN1CSC(=S)N(C)C1`, for which the Potency is 11.2 µM (active).

Turning to `C=CCc1cccc(/C=N/NC(=O)CNc2ccccc2)c1O`, the Potency result was “inactive”.

Regarding `O=C(/C=C/c1ccc(Cl)cc1)Nc1ccc(CN2CCOCC2)cc1`, the Potency entry is “inactive”.

Consider `Cc1ccc(NC(=O)CSc2ccc(Br)cc2)cc1S(=O)(=O)N1CCOCC1`, for which the Potency result is “inactive”.

For `COc1cccc(/C=C2/SC(=S)N(CCCC(=O)Nc3ccc(O)cc3)C2=O)c1`, the Potency was 3.98 µM (active).

Turning to `CCc1ccc(-c2nc(CS(=O)CC(=O)NCc3ccco3)c(C)o2)cc1` (centres undefined), the Potency result is “inactive”.

`COc1cc(N)ccc1Nc1c2ccccc2nc2ccccc12`: the Potency is 14.1 µM (active).

As to `O=C(N/N=C\c1cc(Cl)ccc1O)c1ccc(S(=O)(=O)N2CCCCC2)cc1`, the Potency result is “inactive”.

Consider `COc1cccc(/C=N/NC(=O)CC(C)O)c1OC/C=C/c1ccccc1` (centres undefined), for which the Potency entry was “inactive”.

As for `Cc1ccc(C(=O)COC(=O)c2ccc3c(c2)C(=O)N(c2cccc4ncccc24)C3=O)cc1`, the Potency was 22.4 µM (active).

Consider `O=C(NC1CCN(Cc2ccccc2)CC1)c1cccc(S(=O)(=O)Nc2ccc(SC(F)F)cc2)c1`, for which the Potency entry was “inactive”.

For `O=C(NCc1cc(C(F)(F)F)ccc1Cl)c1cccc2c1C(=O)c1ccc(N3CCOCC3)cc1S2(=O)=O`, the Potency result was “inactive”.

Regarding `CN1OC[C@@H]2CN[C@H](c3ccc(-c4cc5ccccc5o4)cc3)C[C@@H]21`, the Potency entry was “inactive”.

As to `CS(=O)(=O)N(CC(O)CON=C1c2ccccc2-c2ccccc21)c1ccc(F)cc1` (centres undefined), the Potency entry was “inactive”.

With `O=C(Nc1cnn(C23CC4CC(CC(C4)C2)C3)c1)c1cnn2c(C(F)(F)F)cc(-c3ccco3)nc12`, the Potency is 12.6 µM (active).

In the case of `COc1cccc(NC(=O)CSc2nc3ncc(Br)cc3[nH]2)c1`, the Potency result was “inactive”.

Take `CCCC/C(C)=N/NC(=O)c1cn(-c2ccccc2)nc1-c1ccccc1`: the Potency result is “inactive”.

For the molecule `O=C(O)COc1ccc2oc3ccccc3c2c1`, the Potency result is “inactive”.

For the molecule `O=C(/C=C\c1ccccc1)NCC(=O)N/N=C/c1ccc(O)cc1O`, the Potency is 10 µM (active).

For the molecule `Cc1ccc(/C=C2\SC(=S)N(CCCC(=O)Nc3cc(C)on3)C2=O)cc1`, the Potency result was “inactive”.

`Nc1ncn([C@@H]2O[C@H](CO)[C@@H](O)[C@H]2O)c(=O)n1`: the Potency was 6.31 µM (active).

In the case of `COc1ccc([C@@]2(C(C)C)ON(c3ccccc3C(F)(F)F)C2=O)cc1`, the Potency result was “inactive”.

With `Cc1n(Cc2ccccc2)c2ccccc2[n+]1Cc1ccccc1`, the Potency entry is “inactive”.

For the molecule `O=C(Nc1nc(-c2ccc(S(=O)(=O)N3CCOCC3)cc2)cs1)c1ccccc1`, the Potency entry is “inactive”.

In the case of `CN(C)CCCN(C(=O)CCc1ccccc1)c1nc2ccc(Br)cc2s1`, the Potency is 22.4 µM (active).

For `N#Cc1c(NCCN)nc(-c2ccco2)c2c1CCCC2`, the Potency entry was “inactive”.

`NS(=O)(=O)c1ccc(CCNC(=O)COC(=O)/C=C/c2cc(Br)ccc2F)cc1`: the Potency entry is “inactive”.

As for `COc1ccc(-c2csc(N(CCCN3CCOCC3)C(=O)c3ccco3)n2)cc1`, the Potency entry is “inactive”.

Take `CCOC(=O)c1ccc(NC(=O)c2nc[nH]c2C(=O)N[C@H](C)c2ccccc2)cc1`: the Potency entry is “inactive”.

As to `COc1ccc(CC(=O)N/N=C(\C)c2ccccn2)cc1`, the Potency is 11.2 µM (active).

As for `COc1ccc(CCNC2=C(Cl)C(=O)N(Cc3ccccc3)C2=O)cc1OC`, the Potency entry was “inactive”.

On to `O=S(=O)(c1ccc2c(c1)OCCO2)N1CCC(c2nc3ccc(Cl)cc3[nH]2)CC1`, for which the Potency result was “inactive”.

As to `Cc1ccc(/C=C2\SC(=S)N(CCCC(=O)NC3CCCC3)C2=O)cc1`, the Potency result was “inactive”.

With `Cc1nn(C)c(C)c1NC(=O)CSc1nc(Cc2ccccc2)nc2c1cnn2-c1ccccc1`, the Potency result is “inactive”.

On to `CC(=O)N1c2ccc(S(=O)(=O)N3CCC(C(=O)Nc4cccc(C(F)(F)F)c4)CC3)cc2CC1C` (centres undefined), for which the Potency entry was “inactive”.

For the molecule `c1ccc(Cn2c(-c3ccccc3)c[n+]3c2SCCC3)cc1`, the Potency entry was “inactive”.

In the case of `Cc1cc(N/N=C\c2ccc(Br)cc2)nc(-n2nc(C)cc2C)n1`, the Potency entry is “inactive”.

Consider `CN(C)CCC(c1ccc(Br)cc1)c1ccccn1` (centres undefined), for which the Potency result is “inactive”.

Values taken from PubChem BioAssay AID1745849 (National Center for Advancing Translational Sciences (NCATS), 2022).
